# Reference: PubChem BioAssay (NCI)
# Compounds without any hit were thinned out: in the full panel of roughly 83,000, 20% have a hit.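 How to read the values: 0–100, growth inhibition (40 = 60% inhibited); 0, no net growth; -100 to 0, cell death (-40 = 40% of starting cells died; -100 = all dead).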 A number with no mark means an inactive call. Calls of active or inactive are those of the source. The calls were made as follows: active = growth percent below 10; inactive = the rest.
# Assays:
# Experiment in all cases: NCI-60 one-dose screen, 48 h (100 = growth as untreated, 0 = no growth, -100 = all killed)
# Conditions in all cases: 10 µM
# [1] = test system: DU-145 prostate
# [2] = test system: K-562 leukemia
# [3] = test system: MDA-MB-231 breast
# [4] = test system: RXF 393 renal
# [5] = test system: SF-268 CNS
# [6] = test system: SF-295 CNS
# [7] = test system: SF-539 CNS
# [8] = test system: UACC-257 melanoma
# [9] = test system: M14 melanoma
Compound,growth [1],growth [2],growth [3],growth [4],growth [5],growth [6],growth [7],growth [8],growth [9]
CCN(CC)CCCOC(=O)Nc1ccccc1Cl,105%,99.6%,110%,109%,111%,113%,94.7%,111%,107%
CCCCCN(CCCCC)C(C)C(O)c1ccc2cc(Cl)c3ccccc3c2c1 (stereo not drawn),109%,81.4%,92.7%,97.5%,102%,82.7%,104%,97.7%,93.1%
CCN1CCOC1C(C)C (stereo not drawn),110%,90.3%,99.2%,109%,102%,105%,95%,104%,93.7%
O=C(OCC1OC(n2cc(C(F)(F)F)c(=O)[nH]c2=O)CC1OC(=O)c1ccc([N+](=O)[O-])cc1)c1ccc([N+](=O)[O-])cc1 (stereo not drawn),30.3%,62%,95.3%,80.3%,55.6%,63.5%,18.3%,38.4%,-17.6% (active)
CC(C)CCN(CCCNc1c2c(nc3cc(Cl)ccc13)CCCC2)CCC(C)C,72.1%,22.7%,21.8%,59.9%,73.9%,66.7%,69.8%,71.4%,4.03% (active)
CCOC(=O)c1c(O)c2cc(-c3ccccc3)nc(OCC)c2c(=O)n1C,107%,97.1%,95.9%,-0.249% (active),94.3%,95.6%,94.6%,54.9%,87.8%
COC(=O)c1ccc(Cn2ccc(=O)[nH]c2=O)cc1,105%,113%,99.4%,108%,119%,109%,83.8%,112%,102%
S=C(Cc1ccc(-c2ccccc2)cc1)N1CCOCC1,104%,95.3%,84.7%,103%,101%,93.6%,99%,107%,101%
CCOC(=O)C(=O)Cc1cccnn1,113%,110%,96.4%,102%,113%,139%,92.4%,96.2%,103%
Oc1ccc(/C=N\Nc2ccccn2)c(O)c1,11.1%,24.3%,37.8%,28.5%,16.4%,-4.28% (active),-0.82% (active),30.3%,-36.2% (active)
COc1cc(Cn2c(-c3ccccc3)cc3c2-c2oncc2CC3)cc(OC)c1,0.266% (active),9.87% (active),5.37% (active),33.7%,30.6%,-1.16% (active),-11.9% (active),55.4%,0.789% (active)
CCCCCCCCCCCCCC[n+]1ccc(C)cc1,5.11% (active),9.19% (active),-40.2% (active),-19.6% (active),-32.4% (active),-67.1% (active),-33.5% (active),-21.6% (active),-72.7% (active)
O=C(/C=C/c1nnc2n(Cc3ccccc3)c(=O)c3c4c(sc3n12)CCCC4)c1ccccc1,121%,5.09% (active),106%,98.3%,75.5%,40.4%,99.6%,86.5%,92.7%
CC1(C)Cc2c(cn(Cc3ccccc3)c2-c2ccccc2)-c2oncc21,103%,74.7%,104%,98%,107%,99.5%,107%,101%,100%
[O-]c1c[n+](-c2ccc(Cl)cc2)no1,107%,106%,80.1%,116%,100%,112%,119%,104%,104%
COc1cc(OC)cc(-c2n/c(=C\c3c(O)[nH]c4ccc(OC)cc34)cc3c2=Nc2ccccc2-3)c1,3.54% (active),-9.91% (active),3.25% (active),79.7%,73.6%,98.4%,108%,115%,21.4%
CCCCNC(=O)Oc1ccc(/C(=C(\C)c2ccc(OC)cc2)c2ccc(OCCN3CCCCC3)cc2)cc1,72.9%,-0.634% (active),53.4%,28.6%,66.9%,12.5%,5% (active),-9.86% (active),-54.8% (active)
CCN(CC)CC(O)CNc1ccnc2cc(Cl)c(Cl)cc12 (stereo not drawn),92.6%,77.7%,60%,81.5%,83.2%,97.9%,95.5%,101%,106%
O=[N+]([O-])c1ccc(-c2nc(-c3ccccc3)c(-c3ccccc3)n2-c2ccccc2)cc1,49.4%,-25% (active),14.3%,73.9%,65.8%,16.6%,57.8%,57.4%,49.6%
Cc1ccc(S(=O)(=O)N2CCc3ccccc3CC2)cc1,84.1%,63.9%,83.7%,80.3%,97.5%,73%,97%,52.7%,80.6%
Cc1cn(C(=O)/C(Cl)=C(/Cl)C(=O)O)c2ccccc12,113%,97.9%,96.3%,112%,103%,112%,111%,111%,99.7%
Nc1nc(SCC#CCCl)c2[nH]cnc2n1,56.5%,38.2%,65.6%,46.7%,52.8%,60.2%,50.4%,50%,54.2%
COc1cc(/C=C2\C(=O)Nc3cc(C)c(O)cc32)cc(OC)c1OC,44.6%,15.1%,39.6%,23.5%,60.6%,43.3%,71.3%,-11.1% (active),65.9%
COc1cc(N=C2C(=O)N(Cc3ccccc3)c3ccccc32)cc(OC)c1OC,104%,97.4%,105%,-23% (active),97.4%,94.3%,93%,96.6%,98.2%
COc1ccc(NC(=O)CCn2cnc3c(cc(-c4ccccc4)n3-c3ccccc3)c2=O)cc1,97.1%,90.6%,–,64.4%,24.5%,81.5%,47.3%,13%,91.1%
Cn1cnc([N+](=O)[O-])c1Sc1nnc(-c2ccccc2)c(-c2ccccc2)n1,81.9%,51%,102%,–,85.1%,87.7%,111%,79.9%,76.9%
C=CCNCCCN1C(=O)c2ccc3c4c(ccc(c24)C1=O)C(=O)N(CCCNCC=C)C3=O,-94.8% (active),0.431% (active),1.35% (active),-94.1% (active),-22.1% (active),-76.9% (active),-88.7% (active),-84% (active),-84.8% (active)
COc1ccc(Cn2cc3c(c2-c2ccccc2)CC(C)(C)c2cnoc2-3)cc1,37.6%,18%,57.6%,20.3%,40.9%,-10.7% (active),6.34% (active),58.3%,40.1%
CCCCOCC(=O)NC(NP(=O)(N(C)C)N(C)C)C(Cl)(Cl)Cl (stereo not drawn),139%,84.2%,121%,130%,122%,70%,114%,108%,94.3%
CCOC(=O)c1c(Cl)c2c(n1Cc1cccc(OC)c1)-c1oncc1CC2,21.6%,17.6%,57.1%,46.5%,44.5%,-1.65% (active),5.6% (active),49.1%,17.9%
